A short description of assay [1]: blockers of polyQ-driven CASP3 activation – cell-based (AID 1583). The note with it: polyglutamine-induced caspase-3 activation, cell assay; stronger effect = higher value;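 tested at 10 µM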.
The nature of assay [2]: yeast 75Q aggregation reduction – 75Q-TubU reporter (AID 1593). The note with it: Yeast 75Q polyglutamine aggregation reporter.
Assay [3] in a line: restoration of touch response, mutant HTT neurons – whole organism, C. elegans mechanosensory neurons, N-terminal huntingtin (AID 1599). The note with it: C. elegans polyQ-huntingtin mechanosensory neurons, stronger effect = higher value.
The nature of assay [4]: blockers of cytochrome c efflux from mitochondria – biochemical, purified mitochondria (AID 1603).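 Also: mouse liver mitochondria challenged with calcium chloride; signal normalized to the plate average as 100%.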 The conditions noted are these: stronger effect = lower value.
Assay [5] can be described thus: polyglutamine aggregate formation blockers (AID 1604). The note with it: polyglutamine-induced protein aggregation inhibition assay; stronger effect = higher value; tested at 2.5 µM.
Assay [6] can be described thus: glutamate transport activators, MN-1 cells, MN-1 cell line (AID 1612).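 Also: tested at 1 µM final; 0% = mean of DMSO vehicle wells on each plate; positive means more glutamate uptake than control and negative means less.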 The note with it: MN-1 motor neuron cells, stronger effect = higher value.
Assay [7] in a line: GFP-Q80 aggregate reduction, neuronal-like cells, cell-based, NGF-treated PC12, GFPQ80 (AID 1614).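 Also: lower means fewer inclusions and 0 means no inclusions at all.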 The conditions noted are these: PC12 NGF-treated GFP-polyQ80 inclusion reduction.
The nature of assay [8]: 75Q-TubH aggregate inhibition, S. cerevisiae, yeast (AID 1616). The conditions noted are these: S. cerevisiae 75Q-TubH polyglutamine aggregation suppression; stronger effect = higher value.
Assay [9] in a line: P. berghei load reduction in hepatocytes – cell-based, HepG2, luciferase luminescence, HepG2 viability, primary screen (AID 624349).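 Also: 100% = mean of DMSO negative control wells on the same plate.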 The conditions noted are these: P. berghei liver stage in HepG2, luciferase luminescence, concentration not given here; parasite load remaining: stronger effect = lower value; viability: measured here: HepG2 viability without parasites.
The nature of assay [10]: EMT-state selective cytotoxicity in co-culture – imaging, PC-3E GFP, TEM4-18 mCherry, primary screen (AID 1345086;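 active = compounds killing one labelled cell type while sparing the other, by normalised counts and ratio limits, not self-fluorescent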;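 as to all read-outs here: cells exposed to compound for 72 h before imaging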;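 as to red/green cell ratio (normalised): normalised mesenchymal count divided by normalised epithelial count so high means epithelial killing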). The note with it: PC-3E GFP / TEM4-18 mCherry co-culture, imaging cell counts, at 1 µM; for red/green cell ratio (normalised): actives lie on both sides, counts scaled to control wells, 1 = unselective.
The nature of assay [11]: viability loss with induced miR-34 in A549 – imaging, A549 dox-inducible miR-34, nuclei and caspase counts, primary screen (AID 1347080;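 active = compounds whose cell count with miR-34 switched on is under 0.7 times the count with it off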). The note with it: A549 miR-34 inducible, Hoechst nuclei count, 48 h.
Setting [12] is: measured here: epithelial PC-3E GFP cell survival.
Where [13] appears, read: measured here: mesenchymal TEM4-18 mCherry cell survival.
Setting [14] is: stronger effect = lower value, cell number ratio, induced over uninduced.
Where [15] appears, read: measured here: relative caspase fold change +Dox/-Dox.
Setting [16] is: measured here: total cells with miR-34 induction, stronger effect = lower value.
Where [17] appears, read: measured here: total cells without miR-34 induction.

Several values for one entry are separate records, joined by “and”; a condition that tells them apart may be missing. Equal entries are not always repeated. For some assays here: Potency and affinity values are given separately. Activity calls are given as the source filed them. Rule as the data show it, unless noted: active = parasite load remaining mostly below about 12% (no sharp cut-off); inactive = mostly above about 10%.

Regarding `C[N+]1(C)C2CC[C@H]1CC(OC(=O)C(O)c1ccccc1)C2` (stereo partly drawn), the inhibition in assay [1] was found to be 5.29%. Also, the score in [2] was found to be 1.53. Also, the rescue above control in assay [3] was 12.1. Also, in [4], the cytochrome c release ratio amounted to 0.9. The same compound came in with an inhibition of aggregation in [5] of 65.1%. Also, the glutamate uptake change in assay [6] is -16.5%. The compound further yielded an inclusion score in assay [7] of 2. The aggregation suppression score in assay [8] stood at 1.36. Moreover, the parasite load remaining in assay [9] was 95.8% (inactive) and 69.2% (inactive). Also, the viability in [9] was 75.7% and 100%. Also, in assay [10], the red/green cell ratio (normalised) was 0.83 (inactive). Further, the normalised cell number in [10] (setting [12]) came to 1.16; in assay [10] (setting [13]) it was 0.97. Moreover, the fold change in assay [11] (setting [14]) is 0.874 (inactive); in assay [11] (setting [15]), 1.28. For the same compound, the figures for the cell count in assay [11] (setting [16]) and in [11] (setting [17]) were 10300 and 11800, respectively.
Take `CC1(C)C2CC[C@]3(C)C(C(=O)C=C4[C@@H]5C[C@@](C)(C(=O)O)CC[C@]5(C)CC[C@]43C)[C@@]2(C)CC[C@@H]1OC(=O)CCC(=O)O` (stereo partly drawn): the inhibition in assay [1] turned out to be 59.3%. The score in assay [2] stood at 2.57. Also, the rescue above control in assay [3] is -3.48. Besides, in [4], the cytochrome c release ratio worked out at 3.47. Moreover, the inhibition of aggregation in assay [5] was 66.7%. Further, the glutamate uptake change in assay [6] is -2.75%. The aggregation suppression score in [8] turned out to be 1.68. For the same compound, the parasite load remaining in assay [9] was 124% (inactive) and 24.9% (inactive). Moreover, the viability in assay [9] was 99.6% and 85.2%. The red/green cell ratio (normalised) in [10] was 0.99 (inactive). For the same compound, the normalised cell number in assay [10] (setting [12]) was 1.01; in [10] (setting [13]), 1. The fold change in assay [11] (setting [14]) was 0.887 (inactive); in assay [11] (setting [15]) it was 2.9. Moreover, the values for the cell count in assay [11] (setting [16]) and in [11] (setting [17]) were 10800 and 12200, respectively.
In turn, `CN1CCN(CCC=C2c3ccccc3Sc3ccc(S(=O)(=O)N(C)C)cc32)CC1` returned an inhibition in assay [1] of 35.1%. In assay [2], the score was found to be 0.75. This compound had a rescue above control in assay [3] of 18.8. In assay [4], the cytochrome c release ratio came out at 2.01. Also, in assay [5], the inhibition of aggregation came out at 76%. Further, the glutamate uptake change in assay [6] is -21.1%. Besides, the aggregation suppression score in [8] stood at 0.481. Moreover, the parasite load remaining in [9] was 192% (inactive) and 47.1% (inactive). Besides, the viability in assay [9] is 71.3% and 85.4%. In addition, the red/green cell ratio (normalised) in assay [10] was 1.07 (inactive). Moreover, the normalised cell number in assay [10] (setting [12]) was determined as 0.83; in [10] (setting [13]) it was 0.89. The fold change is 0.878 (inactive) in assay [11] (setting [14]) and 3.25 in assay [11] (setting [15]). The results for the cell count in assay [11] (setting [16]) and in assay [11] (setting [17]) were 9700 and 11100, respectively.
On to `C[C@H]1CC2C([C@@H](O)C[C@@]3(C)C2CC[C@]3(O)C(=O)CO)[C@@]2(C)C=CC(=O)C=C12` (stereo partly drawn), for which the inhibition in assay [1] came to 13.3%. The same compound yielded a score in [2] of 1.06. The rescue above control in assay [3] is -2. Also, the cytochrome c release ratio in assay [4] was 0.64. For the same compound, in [5], the inhibition of aggregation came out at 83.1%. Also, the glutamate uptake change in [6] was found to be 14.1%. In [7], this compound came in with an inclusion score of 2. In assay [8], this compound showed an aggregation suppression score of 1.35. In addition, the parasite load remaining in assay [9] was 110% (inactive) and 67.7% (inactive). Also, in [9], the viability is 78.4% and 89.4%. In addition, in [10], the red/green cell ratio (normalised) was 1.21 (inactive). In addition, the normalised cell number turned out to be 1.36 in [10] (setting [12]) and 1.64 in assay [10] (setting [13]). Besides, the fold change in assay [11] (setting [14]) was 0.922 (inactive); in [11] (setting [15]), 1.43. For the same compound, the figures for the cell count in assay [11] (setting [16]) and in [11] (setting [17]) were 7440 and 8070, respectively.
Compound `C[C@H](CCC(=O)O)[C@H]1CCC2C3C(=O)CC4CC(=O)CC[C@]4(C)C3CC(=O)[C@@]21C` (stereo partly drawn) returned an inhibition in assay [1] of 12.1%. The score in [2] is 1.59. Further, the rescue above control in assay [3] is -5.38. In assay [4], the cytochrome c release ratio turned out to be 1.29. Moreover, the inhibition of aggregation in assay [5] is 91.6%. Moreover, in assay [6], the glutamate uptake change stood at 7.41%. In addition, the inclusion score in assay [7] was 2. Besides, the aggregation suppression score in assay [8] was 1.06. For the same compound, the parasite load remaining in assay [9] is 101% (inactive) and 58% (inactive). In addition, the viability in [9] was 69.6% and 86.9%. Besides, the red/green cell ratio (normalised) in assay [10] was 1.22 (inactive). The normalised cell number in assay [10] (setting [12]) came out at 1.21; in assay [10] (setting [13]), 1.47. Further, the fold change in assay [11] (setting [14]) is 0.851 (inactive); in [11] (setting [15]), 1.32. Further, the cell count was found to be 10500 in assay [11] (setting [16]) and 12400 in [11] (setting [17]).

These data come from PubChem BioAssay.
